High-throughput results as filed in PubChem.
The full list was thinned out, with hits kept by preference.
APEX1 inh: qHTS Assay for Inhibitors of the Human Apurinic/apyrimidinic Endonuclease 1 (APE1). hit rate 0.35% among 350,000. recombinant APE1, TAMRA/BHQ-2 abasic DNA cleavage fluorescence. Potency, µM (top dose mostly 65.8 µM), for inactives: top-dose activity change, negative = inhibition, actives largely listed as inhibitors;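 also: plate controls were vehicle for no effect and reference inhibitor for full effect; nearly all actives have a fitted effect of over 55% in size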
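Substrate: short duplex with […] THF abasic site, 5'-TAMRA and 3'-BHQ-2, 50 nM final. APE1 at 0.75 nM, preincubated 15 min RT with compound. Fluorescence increase from first to third read measured activity.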
BLM inh: qHTS Assay for Inhibitors of Bloom's syndrome helicase (BLM) | RecQ-like DNA helicase BLM (Homo sapiens), P54132 | recombinant BLM DNA unwinding, fluorescence dequenching | Potency, µM (highest dose often 56.1 µM), inactives show at the top dose activity change, negative = inhibition, usual class: inhibitors | hit rate 0.2% among 350,000;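 also: plate controls were vehicle for no effect and no enzyme for full effect; nearly all actives have a fitted effect of over 35% in size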
RECQ1 inh: qHTS Assay for Inhibitors of RecQ-Like Dna Helicase 1 (RECQ1) | RECQ1 DNA unwinding, red fluorescence kinetic read | Potency, µM (doses to about 57.3 µM), for the others: top-dose activity, negative = inhibition, usual class: inhibitors | hit rate 0.54% among 240,000 | AID 2549, 2010;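 also: plate controls were vehicle for no effect and no enzyme for full effect; nearly all actives have a fitted effect of over 30% in size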
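50 nM RECQ1T1 preincubated 15 min with compound in Tris pH 8.0 buffer with MgCl2, DTT, Tween-20 and 2.5 ug/ml poly(dI-dC); started with 200 nM TAMRA/BHQ-2 forked duplex and 2 mM ATP. Unwinding read as fluorescence (525/598 nm), two reads 2 h apart.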
TDP1 block: qHTS Assay for Inhibitors of Tyrosyl-DNA Phosphodiesterase (TDP1); recombinant TDP1, AlphaScreen DNA substrate cleavage; Tyrosyl-DNA phosphodiesterase 1 (Homo sapiens), Q9NUW8; Potency, µM (highest dose often 130 µM), for inactives: top-dose activity change, negative = inhibition, hits mostly inhibitors; hit rate 0.28% among 350,000; also: nearly all actives have a fitted effect of over 40% in size
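Tdp1 1 nM final; 15 min RT w/ cpd; substrate 15 nM, 5 min; beads 10 ug/ml, 10 min; AlphaScreen read. Neg ctrl: no enzyme.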
KDM4E inh: qHTS Assay for Inhibitors of Human Jumonji Domain Containing 2E (JMJD2E). Lysine-specific demethylase 4E (Homo sapiens), B2RXH2. JMJD2E catalytic domain, FDH-coupled NADH fluorescence (FDH is formaldehyde dehydrogenase). Potency, µM (titrated, usually from 57.1 µM), for inactives: at the highest dose activity change, negative = inhibition, actives largely listed as inhibitors. hit rate 1.6% among 230,000. AID 2147, 2009; active = well fitted inhibition curve with a large enough effect, not every such curve was filed as active; inconclusive = small, poorly fitted or top-dose-only effect, or another doubt; inactive = no such curve, though single readings can be large or run the other way;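 also: 0% = wells with enzyme and -100% = buffer wells without enzyme; nearly all actives have a fitted effect of over 50% in size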
L3MBTL1 inh: qHTS Assay for the Inhibitors of L3MBTL1. Lethal(3)malignant brain tumor-like protein 1 (Homo sapiens), Q9Y468. AlphaScreen L3MBTL1–H3K9me1 peptide binding. Potency, µM (top dose mostly 57.1 µM), for inactives: top-dose activity, negative = inhibition, hits mostly inhibitors. hit rate 0.66% among 230,000. AID 485360, 2010; also: nearly all actives have a fitted effect of over 60% in size
Target sequence (Q9Y468 whole entry, looked up): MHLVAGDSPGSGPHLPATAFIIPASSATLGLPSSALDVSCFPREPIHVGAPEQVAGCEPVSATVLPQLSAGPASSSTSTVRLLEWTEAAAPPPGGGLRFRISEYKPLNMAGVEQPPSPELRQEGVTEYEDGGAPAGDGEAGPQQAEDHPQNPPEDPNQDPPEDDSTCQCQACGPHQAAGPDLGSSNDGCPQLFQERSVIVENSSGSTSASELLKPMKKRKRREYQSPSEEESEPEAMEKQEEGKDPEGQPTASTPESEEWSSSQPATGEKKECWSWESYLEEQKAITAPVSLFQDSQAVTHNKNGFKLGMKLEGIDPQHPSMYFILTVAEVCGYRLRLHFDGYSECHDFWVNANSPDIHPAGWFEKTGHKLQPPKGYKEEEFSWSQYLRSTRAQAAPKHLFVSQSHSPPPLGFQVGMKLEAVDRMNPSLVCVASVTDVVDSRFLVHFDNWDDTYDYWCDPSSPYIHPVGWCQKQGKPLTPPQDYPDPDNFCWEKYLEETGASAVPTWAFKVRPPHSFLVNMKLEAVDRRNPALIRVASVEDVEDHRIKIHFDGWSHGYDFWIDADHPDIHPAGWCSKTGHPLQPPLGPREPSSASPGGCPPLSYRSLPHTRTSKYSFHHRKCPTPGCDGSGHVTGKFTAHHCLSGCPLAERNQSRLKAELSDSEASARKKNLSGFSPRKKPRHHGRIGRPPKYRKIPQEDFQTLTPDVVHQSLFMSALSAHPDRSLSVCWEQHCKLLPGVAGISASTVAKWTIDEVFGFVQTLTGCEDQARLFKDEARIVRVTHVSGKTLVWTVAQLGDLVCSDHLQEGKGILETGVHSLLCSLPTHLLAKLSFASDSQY
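L3MBTL1 (50 nM) pre-complexed 30 min with biotinylated H3(1-15)K9me1 peptide (75 nM), then compounds added for 30 min at room temperature; AlphaScreen streptavidin donor/nickel chelate acceptor beads (10 ug/mL final) read after 30 min dark incubation.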
An asterisk follows results filed as active; [ ] = dose if it differs, or a comment. Unless noted, calls follow the shape of the dose curve; as a rule, active = well fitted curve in the direction sought with a large enough effect; inconclusive = small, poorly fitted or top-dose-only effect, or another doubt; inactive = no such curve, though single readings can be large; an effect the other way counts as inactive or inconclusive. Unless noted, % is scaled to controls: 0 for no effect and ±100 for the full control effect; potency is read from the fitted curve at half-maximal effect.

C=CCSc1nnc(-c2cccc3ccccc23)o1 was read as APEX1 inh 2%, TDP1 block 3% and L3MBTL1 inh 7.9µM*.
C=CCNC(=O)N1CCc2nc(CCCC)c3c(c2C1)CO[C@@H](C)C3 was read as APEX1 inh -7%[12.4 µM], BLM inh -2%[12.4 µM], RECQ1 inh 3%[11.5 µM], TDP1 block 5%[12.3 µM] and KDM4E inh -5%[11.4 µM].
Screening CCn1c(/C=C/c2ccc(O)c(O)c2)nc2ccccc2c1=O returned APEX1 inh -19%, BLM inh -12%, TDP1 block -4% and L3MBTL1 inh 20µM*.
Screening N#Cc1c(SCC(=O)Nc2nccs2)sc2c(O)cc(=O)[nH]c12 returned APEX1 inh 12% and BLM inh -30%.
For O=C(N/N=C/c1cn(-c2ccccc2)nc1-c1ccc2c(c1)OCCO2)c1ccncc1 the results were APEX1 inh -9%, BLM inh -15%, RECQ1 inh -14%, TDP1 block 50µM* and KDM4E inh inconclusive.
For CC1=CC(=O)c2c(O)ccc(O)c2C1=O the results were APEX1 inh 2µM*, BLM inh 18µM*, RECQ1 inh 3.5µM*, TDP1 block -3%, KDM4E inh inconclusive and L3MBTL1 inh 0.79µM*.
For O=C(O)c1cc(O)c2c(c1)[C@H]([C@H]1c3cc(C(=O)O)cc(O)c3C(=O)c3c(O[C@@H]4O[C@H](CO)[C@@H](O)[C@H](O)[C@H]4O)cccc31)c1cccc(O[C@@H]3O[C@H](CO)[C@@H](O)[C@H](O)[C@H]3O)c1C2=O the results were APEX1 inh 0.4µM*.
O=C(Nc1ccc(SC(F)F)cc1)c1cc(-c2ccc3c(c2)OCCO3)on1 was read as BLM inh -1% and TDP1 block 3%.
O=c1cc(-c2cc(O)c(O)c(O)c2)oc2cc(O)cc(O)c12 was read as APEX1 inh inconclusive, BLM inh inconclusive, RECQ1 inh inconclusive, TDP1 block 11% and KDM4E inh 10µM*.
`CN1CCN(CCC(=O)N/N=C/c2cc([N+](=O)[O-])ccc2O)CC1` gave APEX1 inh 9%, BLM inh -5%, RECQ1 inh inactive, TDP1 block 0%, KDM4E inh 0.89µM* and L3MBTL1 inh -30%.
Screening CCc1cccc(-n2c(=O)c3cccnc3n2CC(=O)NCc2ccc(C)cc2)c1 returned BLM inh -12% and TDP1 block -3%.
`Nc1ccccc1N=c1ssnc1Cl` gave APEX1 inh 10%, BLM inh -2%, RECQ1 inh -15%, TDP1 block 4% and KDM4E inh inconclusive.
`COc1ccc(-c2csc(NC(=O)CC(NC(C)=O)c3ccccc3)n2)cc1OC` (centres undefined) gave APEX1 inh -3%, BLM inh 3% and TDP1 block 79µM*.
For COC(=O)[C@H](COC(C)(C)C)NC(=O)O[C@@H]1Cc2cc(OC)ccc2O[C@H]1c1cccc(OC)c1 the results were APEX1 inh 17%, BLM inh 4%, RECQ1 inh -9%, TDP1 block 11% and KDM4E inh 0%.
Screening O=C1NC(=S)S/C1=C/c1ccc(OC(=O)c2ccco2)cc1 returned APEX1 inh -5%, BLM inh -14% and TDP1 block 50µM*.
For COc1ccc(/C=N/N=C2/CC(C)(C)Cc3n[nH]c(=O)cc32)cc1 the results were APEX1 inh inconclusive, BLM inh -3%, RECQ1 inh -3%, TDP1 block 5%, KDM4E inh 32µM* and L3MBTL1 inh -10%.
C(=N\Nc1nc(-c2ccccn2)nc2ccccc12)/c1ccccc1 was read as APEX1 inh -1%, BLM inh -1%, RECQ1 inh inactive, TDP1 block 3%, KDM4E inh 8.9µM* and L3MBTL1 inh -6%.
COc1ccccc1NC(=S)NNC(=O)c1nn(C)c(C)c1Br was read as APEX1 inh -1%, BLM inh 8%, RECQ1 inh -19%, TDP1 block 11%, KDM4E inh 7.9µM* and L3MBTL1 inh 17%.
`CCCn1c(-c2ccc(F)cc2)nc2c(NCCCN(CCO)CCO)nc(C)nc21` gave APEX1 inh 7%, BLM inh -13%, RECQ1 inh inactive, TDP1 block 9% and KDM4E inh inconclusive.
Screening O=S1(=O)N=C(Oc2ccccc2F)c2ccccc21 returned TDP1 block 3%.
`CC(=O)NCCNc1ncncc1-c1ccccc1C(F)(F)F` gave APEX1 inh 0%, BLM inh 5%, RECQ1 inh -28%, TDP1 block 32µM* and KDM4E inh inconclusive.
Screening Cc1cc(C(C)(C)C)c(O)c(C(C)(C)C)c1 returned APEX1 inh 5%, BLM inh 1%, RECQ1 inh -11%, TDP1 block 5%, KDM4E inh 5% and L3MBTL1 inh 7%.
Screening CCOc1ccc(CNc2ccc(N3CCCC3)cc2)cc1 returned APEX1 inh 1%, BLM inh -4%, RECQ1 inh -6%, TDP1 block 11%, KDM4E inh 16µM* and L3MBTL1 inh inconclusive.
NC[C@@H]1O[C@H](C23CC4CC(CC(C4)C2)C3)Cc2c1ccc(O)c2O was read as APEX1 inh -6%, BLM inh 2%, RECQ1 inh 9%, TDP1 block 19%[56.1 µM] and KDM4E inh 22µM*.
Screening CO[C@H]1C[C@@H]2CC[C@@H](C)[C@@](O)(O2)C(=O)C(=O)N2CCCC[C@H]2C(=O)O[C@H]([C@H](C)C[C@@H]2CC[C@@H](O)[C@H](OC)C2)CC(=O)[C@H](C)/C=C(\C)[C@@H](O)[C@@H](OC)C(=O)[C@H](C)C[C@H](C)/C=C/C=C/C=C/1C returned BLM inh -2%.
`CC(=O)N(\C=C/C=C/C=C1\Sc2ccccc2C1=O)c1ccccc1` gave APEX1 inh inconclusive, BLM inh inconclusive, RECQ1 inh inconclusive, TDP1 block 2% and KDM4E inh 14µM*.
Screening Cc1ccc(-c2nc(=Nc3c(C)cc(C)cc3C)sn2-c2ccccc2)cc1 returned TDP1 block 5%.
COC(=O)c1cnn(-c2ccc(C(=O)Nc3ccc(C(C)=O)cc3)cc2)c1N was read as APEX1 inh 19%, BLM inh -1%, TDP1 block 35µM* and L3MBTL1 inh 11%.
